In all, about 5,500 compounds went through this assay and about 2,000 (36%) were called active. Roughly 18% stayed inconclusive and do not appear here. No stated cut-off is given here; in the data, active means normalized growth mostly below about 0.91 (no sharp cut-off); inconclusive means no clear call, values can overlap the other calls; inactive means mostly above about 0.92. The list shows a part of the results.
Experiment: chemical genetic growth profiling, strain panel (AID 1159580);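 further: tested at 20 µM; growth read once vehicle control cultures reached saturation at 30 °C; 1 = growth at the plate median or of vehicle wells; lower values mean less growth of the strain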
Settings: growth OD

Measured: normalized growth

NC(=O)c1cc[n+](CC2=C(C(=O)O)N3C(=O)C(NC(=O)C(c4ccccc4)S(=O)(=O)[O-])C3SC2)cc1 (stereo not given)
inactive: S. cerevisiae deletion strains, locus YJR066W, strain TOR1, active compounds read low 1 | S. cerevisiae deletion strains, locus YKL009W, strain mrt4, active compounds read low 0.991 | S. cerevisiae deletion strains, locus YKL068W, active compounds read low 0.992 | S. cerevisiae deletion strains, locus YKL085W, strain MDH1 (second series), active compounds read low 0.987 | S. cerevisiae deletion strains, locus YKL085W, strain MDH1, active compounds read low 0.987 | S. cerevisiae deletion strains, locus YKL160W, strain elf1, active compounds read low 0.967 | S. cerevisiae deletion strains, locus YKL190W, strain CNB1, active compounds read low 0.996 | S. cerevisiae deletion strains, locus YKR001C, strain vps1, active compounds read low 0.993 | S. cerevisiae deletion strains, locus YKR026C, strain gcn3, active compounds read low 0.96 | S. cerevisiae deletion strains, locus YKR091W, strain srl3, active compounds read low 1.01 | S. cerevisiae deletion strains, locus YLL001W, strain dnm1, active compounds read low 0.961 | S. cerevisiae deletion strains, locus YLL026W, active compounds read low 0.999 | S. cerevisiae deletion strains, locus YLL041C, strain sdh2, active compounds read low 0.978 | S. cerevisiae deletion strains, locus YLR027C, strain aat2, active compounds read low 0.982 | S. cerevisiae deletion strains, locus YLR039C, strain RIC1, active compounds read low 0.986 | S. cerevisiae deletion strains, locus YLR058C, strain SHM2, active compounds read low 0.987 | S. cerevisiae deletion strains, locus YLR102C, strain apc9, active compounds read low 0.992 | S. cerevisiae deletion strains, locus YLR113W, strain HOG1, active compounds read low 1.09 | S. cerevisiae deletion strains, locus YLR221C, strain rsa3, active compounds read low 0.991 | S. cerevisiae deletion strains, locus YLR258W, strain gsy2, active compounds read low 1.01 | S. cerevisiae deletion strains, locus YLR262C, strain YPT6 (second series), active compounds read low 0.983 | S. cerevisiae deletion strains, locus YLR262C, strain YPT6, active compounds read low 0.945 | S. cerevisiae deletion strains, locus YLR268W, strain sec22, active compounds read low 0.981 | S. cerevisiae deletion strains, locus YLR320W, strain mms22, active compounds read low 1.01 | S. cerevisiae deletion strains, locus YLR330W, strain CHS5, active compounds read low 0.982 | S. cerevisiae deletion strains, locus YLR342W, strain FKS1 (second series), active compounds read low 0.959 | S. cerevisiae deletion strains, locus YLR342W, strain FKS1, active compounds read low 0.973 | S. cerevisiae deletion strains, locus YLR357W, strain rsc2, active compounds read low 0.965 | S. cerevisiae deletion strains, locus YLR370C, strain arc18, active compounds read low 1 | S. cerevisiae deletion strains, locus YLR371W, strain rom2, active compounds read low 0.987 | S. cerevisiae deletion strains, locus YLR384C, strain iki3, active compounds read low 0.984 | S. cerevisiae deletion strains, locus YLR418C, strain cdc73, active compounds read low 0.972 | S. cerevisiae deletion strains, locus YML016C, strain PPZ1, active compounds read low 0.982 | S. cerevisiae deletion strains, locus YML032C, strain rad52, active compounds read low 0.989 | S. cerevisiae deletion strains, locus YML120C, strain ndi1, active compounds read low 0.986 | S. cerevisiae deletion strains, locus YML124C, strain tub3, active compounds read low 0.982 | S. cerevisiae deletion strains, locus YMR058W, strain fet3, active compounds read low 0.998 | S. cerevisiae deletion strains, locus YMR078C, strain ctf18, active compounds read low 0.989 | S. cerevisiae deletion strains, locus YMR125W, strain sto1, active compounds read low 0.971 | S. cerevisiae deletion strains, locus YMR129W, active compounds read low 1.01 | S. cerevisiae deletion strains, locus YMR205C, strain PFK2, active compounds read low 1 | S. cerevisiae deletion strains, locus YMR223W, strain ubp8, active compounds read low 0.974 | S. cerevisiae deletion strains, locus YMR231W, strain pep5, active compounds read low 1 | S. cerevisiae deletion strains, locus YMR307W, strain GAS1, active compounds read low 0.883 | S. cerevisiae deletion strains, locus YNL067W, strain RPL9B, active compounds read low 1.02 | S. cerevisiae deletion strains, locus YNL071W, strain lat1, active compounds read low 1.01 | S. cerevisiae deletion strains, locus YNL153C, strain GIM3, active compounds read low 1.04 | S. cerevisiae deletion strains, locus YNL183C, strain NPR1, active compounds read low 0.999 | S. cerevisiae deletion strains, locus YNL209W, strain ssb2, active compounds read low 1.01 | S. cerevisiae deletion strains, locus YNL233W, strain BNI4, active compounds read low 1.01 | S. cerevisiae deletion strains, locus YNL248C, strain rpa49, active compounds read low 0.987 | S. cerevisiae deletion strains, locus YNL250W, strain rad50, active compounds read low 0.975 | S. cerevisiae deletion strains, locus YNL271C, strain bni1, active compounds read low 0.985 | S. cerevisiae deletion strains, locus YNL298W, strain CLA4, active compounds read low 0.988 | S. cerevisiae deletion strains, locus YNL307C, strain MCK1, active compounds read low 0.987 | S. cerevisiae deletion strains, locus YNL322C, strain KRE1 (second series), active compounds read low 0.994 | S. cerevisiae deletion strains, locus YNL322C, strain KRE1, active compounds read low 0.993 | S. cerevisiae deletion strains, locus YNR049C, strain mso1, active compounds read low 0.986 | S. cerevisiae deletion strains, locus YNR052C, strain pop2, active compounds read low 0.991 | S. cerevisiae deletion strains, locus YOL006C, strain TOP1, active compounds read low 1.02 | S. cerevisiae deletion strains, locus YOL012C, strain htz1 1.88 | S. cerevisiae deletion strains, locus YOL147C, strain pex11, active compounds read low 0.983 | S. cerevisiae deletion strains, locus YOR001W, strain rrp6, active compounds read low 0.985 | S. cerevisiae deletion strains, locus YOR061W, strain CKA2, active compounds read low 0.985 | S. cerevisiae deletion strains, locus YOR069W, strain VPS5, active compounds read low 0.987 | S. cerevisiae deletion strains, locus YOR070C, strain gyp1, active compounds read low 1.01 | S. cerevisiae deletion strains, locus YOR080W, strain dia2, active compounds read low 0.982 | S. cerevisiae deletion strains, locus YOR083W, strain WHI5, active compounds read low 0.985 | S. cerevisiae deletion strains, locus YOR106W, strain vam3, active compounds read low 0.992 | S. cerevisiae deletion strains, locus YOR136W, strain idh2, active compounds read low 0.998 | S. cerevisiae deletion strains, locus YOR144C, strain elg1, active compounds read low 0.991 | S. cerevisiae deletion strains, locus YOR184W, strain ser1, active compounds read low 0.98 | S. cerevisiae deletion strains, locus YOR231W, strain MKK1, active compounds read low 1.09 | S. cerevisiae deletion strains, locus YOR265W, strain rbl2, active compounds read low 1 | S. cerevisiae deletion strains, locus YOR270C, strain vph1, active compounds read low 0.93 | S. cerevisiae deletion strains, locus YOR290C, strain snf2, active compounds read low 0.998 | S. cerevisiae deletion strains, locus YOR316C, strain cot1, active compounds read low 0.994 | S. cerevisiae deletion strains, locus YPL051W, strain arl3, active compounds read low 0.987 | S. cerevisiae deletion strains, locus YPL055C, strain LGE1, active compounds read low 1.06 | S. cerevisiae deletion strains, locus YPL078C, strain atp4, active compounds read low 0.962 | S. cerevisiae deletion strains, locus YPL106C, strain sse1, active compounds read low 1.02 | S. cerevisiae deletion strains, locus YPL240C, strain hsp82, active compounds read low 0.987 | S. cerevisiae deletion strains, locus YPL241C, strain CIN2, active compounds read low 0.991 | S. cerevisiae deletion strains, locus YPL256C, strain CLN2, active compounds read low 1.07 | S. cerevisiae deletion strains, locus YPR119W, strain clb2, active compounds read low 0.995 | S. cerevisiae deletion strains, locus YPR141C, strain kar3, active compounds read low 0.98 | S. cerevisiae deletion strains, locus YPR163C, strain tif3, active compounds read low 0.987 | S. cerevisiae deletion strains, locus YPR167C, strain met16, active compounds read low 0.981 | S. cerevisiae deletion strains, strain wtn01, active compounds read low 0.981 | S. cerevisiae strains, strain wild type, active compounds read low 0.995

— PubChem BioAssay AID1159580 (chemical genetic matrix, 2015)
